Source: PubChem BioAssay (National Center for Advancing Translational Sciences (NCATS))
Only some compounds are listed: those with a hit (about 7.5% of all), similar ones and a draw of the others.
Giardia FBPA inh – inhibitors of Giardia lamblia fructose-1,6-bisphosphate aldolase. A8B2U2. purified Giardia FBPA. Potency, µM (series often up to 59.6 µM), inactives show top-dose activity, negative = inhibition, usual class: inhibitors. 290,000 compounds, 0.71% hits. AID 2451; note: potency is the fitted concentration of half-maximal effect; nearly all actives have a fitted effect of over 55% in size
Target sequence (A8B2U2 whole entry, looked up): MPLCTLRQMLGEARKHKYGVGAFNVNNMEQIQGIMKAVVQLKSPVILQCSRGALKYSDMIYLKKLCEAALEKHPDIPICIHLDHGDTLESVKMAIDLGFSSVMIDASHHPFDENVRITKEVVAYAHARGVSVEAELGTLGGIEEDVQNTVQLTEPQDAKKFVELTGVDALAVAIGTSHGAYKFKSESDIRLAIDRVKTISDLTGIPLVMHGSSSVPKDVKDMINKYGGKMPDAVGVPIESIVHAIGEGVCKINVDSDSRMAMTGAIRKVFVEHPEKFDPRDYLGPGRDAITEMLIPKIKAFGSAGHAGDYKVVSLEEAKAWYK
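40 nM FBPA preincubated 10 min at RT with compound (up to 57.5 uM final), then substrate plus GAPDH/TPI/NAD/arsenate coupling and diaphorase/resazurin added. Fluorescence read after 20 min at RT, 525/598 nm.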
Vaccinia mCherry – inhibitors of vaccinia virus infection (mCherry reporter signal) | Vaccinia virus mCherry reporter infection, fluorescence | Potency, µM (series often up to 36.5 µM), inactives show top-dose activity change, negative = inhibition, usual class: inhibitors | 310,000 compounds, 0.63% hits; calls by dose curve; tested in A549 cells; note: potency is the fitted concentration of half-maximal effect; nearly all actives have a fitted effect of over 35% in size
HCV inhibitor – blocks hepatitis C virus; 340,000 compounds, 3.4% hits; Huh7.5.1 HCVcc-Cre infection, luciferase reporter, 44 h; AID 651820; Potency, µM (top dose mostly 41.8 µM), for the others: top-dose activity change, negative = inhibition, actives largely listed as inhibitors; note: potency is the fitted concentration of half-maximal effect
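Luciferase read-out (15 sec integration) after a 15 min room-temperature substrate step quantifies HCVcc-Cre infection. Cells, 1,000 per well, had compound added 4 h post-plating, then virus at ~0.5 moi, and were cultured 44 h.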
FMDV antiviral – antivirals against foot and mouth disease virus; 410,000 compounds, 1.2% hits; FMDV antiviral cell-based qHTS; Potency, µM (titrated, usually from 57.9 µM), without a hit: top-dose activity change, negative = inhibition, actives largely listed as inhibitors; calls by dose curve; tested in HEK293T cells; note: read-out not given here; potency is the fitted concentration of half-maximal effect; nearly all actives have a fitted effect of over 45% in size
HCMV inh – inhibitors of human cytomegalovirus | HFF cells, HCMV-luciferase reporter, 72 h; hits give low values | activity change, negative = inhibition, % at 57.5 µM | 410,000 compounds, 4.5% hits; in the data active = activity change below about -60%; inconclusive = no clear call, values can overlap the other calls; inactive = above about -39%
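Compounds were evaluated in HFFs infected with an HCMV luciferase reporter virus (MOI 1 PFU/cell). Luciferase in lysates collected 72 h post infection served as the replication measure.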
VACV Venus inh – vaccinia inhibition (Venus reporter). Vaccinia virus Venus reporter expression, fluorescence. Potency, µM (highest dose often 36.5 µM), inactives show at the top dose activity change, negative = inhibition, usual class: inhibitors. 330,000 compounds, 0.46% hits. AID 720580; calls by dose curve; tested in A549 cells; note: potency is the fitted concentration of half-maximal effect; nearly all actives have a fitted effect of over 30% in size
An asterisk follows results filed as active; i = inactive; u = inconclusive; x = not tested or not shown; [ ] = remark or other dose. Unless noted, calls come from the whole dose curve; as a rule, active = well fitted curve in the direction sought with a large enough effect; inconclusive = small, poorly fitted or top-dose-only effect, or another doubt; inactive = no such curve, though single readings can be large; an effect the other way counts as inactive or inconclusive. % is set by controls: 0 for no effect and ±100 for the full control effect.

SMILES	Giardia FBPA inh	Vaccinia mCherry	HCV inhibitor	FMDV antiviral	HCMV inh	VACV Venus inh
O=C(CSCC(=O)Nc1ccccc1)N/N=C/c1c(O)ccc2ccccc12	-24%	x	10µM*	30%	-104*	x
Cc1cnc(NC(=O)Nc2ccc(Cl)cc2)s1	2%	x	u	31%	-104*	x
Cc1cc(Nc2nc3ccccc3[nH]c2=O)n(-c2ccccc2)n1	-1%	7.1µM*	-7%	-5%	-14	8.9µM*
CC(C)CCn1c(=O)c(C(=O)Nc2ccccc2S(N)(=O)=O)c(O)c2ccccc21	-3%	u	u	-4%	-97*	u
CCOc1ccccc1NC(=O)CSc1nc2cc(OC)c(OC)cc2c2nc(CCn3c(C)nc4ccccc43)nn12	x	u	x	-12%	-93*	u
Cc1ccc(NC(=O)C2(c3ccccc3)CCOCC2)c([N+](=O)[O-])c1	3%	-5%	-6%	-9%	u	-18%
Cn1cc(CNCc2cnc3ccccn23)c(-c2ccc(Oc3ccccc3)cc2)n1	-3%	u	u	-11%	u	-22%
Brc1ccc(Oc2ccc(Br)cc2Br)c(Br)c1	x	i	-8%	4%	49	-4%
Cc1ccc2c(c1)N(C(=O)CCC(=O)NCc1ccccc1)CC(C)O2 (stereo not given)	14%	x	-4%	-2%	-31	x
COC(=O)c1cc(-c2ccc(NC(C)=O)cc2)nc2ccccc12	4%	-9%	u	-9%	-68*	-8%
COc1ccc(-c2n(CC(=O)OC3CC(C)CCC3C(C)C)c3ccccc3[n+]2C)cc1 (stereo not given)	-8%	u	11µM*	5µM*	17	u
COC(=O)N1CCN(c2ccc(Cl)c(Cl)c2)CC1	-4%	x	0%	u	-19	x
COC(=O)c1cn(CCOc2ccccc2OC)c2ccccc12	-2%	-26%	u	u	-2	u
CCCOc1cccc(C(=O)Nc2cccc(NC(=O)c3ccco3)c2)c1	-2%	-31%	25µM*	-25%	-8	-13%
Cc1cc(NC(=O)c2cccc(Oc3ccccc3)c2)n[nH]1	-5%	x	-23%	32%	-71*	x
N#Cc1ccc(C(=O)Nc2cccc(NC(=O)c3ccco3)c2)c(F)c1	0%	i	u	-28%	-74*	-10%
COc1ccc(NS(=O)(=O)c2ccc(N/N=C(\C)c3ccncc3)c([N+](=O)[O-])c2)cc1	11%	u	4.5µM*	-13%	-67*	u
COc1ncc2nc(-c3cn(C)c4ccccc34)c(=O)n(C)c2n1	-8%	x	x	-4%	x	x
CCC1=Nc2cc(C(=O)NCC3CCCO3)ccc2Sc2ccc(Cl)cc21 (stereo not given)	-5%	x	u	3%	0	x
O=C(/C=C/c1ccccc1)NC(=S)NNC(=O)c1cccnc1	22%	x	3%	5%	30	x
COc1ccc(NC(=O)CCn2c(=S)[nH]c3ccccc3c2=O)cc1	x	-21%	-9%	-6%	-61*	u
CC(=O)c1ccc(OCc2cc(C(=O)N3CCN(c4ccccc4)CC3C)no2)cc1 (stereo not given)	-1%	x	22µM*	-8%	0	x
CCOC(=O)c1ccc(Nc2cc(C)nc(N3CCOCC3)n2)cc1	-1%	10µM*	u	0%	25	13µM*
CCc1nc2ccccc2c(C(=O)O)c1C	-13%	x	u	10%	25	x
COc1ccc(NC(=O)c2cc3c(s2)CCC(C)C3)cc1S(=O)(=O)N1CCOCC1 (stereo not given)	-1%	u	u	28µM*	-100*	u
SMILES	Giardia FBPA inh	Vaccinia mCherry	HCV inhibitor	FMDV antiviral	HCMV inh	VACV Venus inh
c1ccc(Cn2c(-c3ccccc3)c[n+]3c2SCCC3)cc1	4%	-12%	2.5µM*	-13%	u	-16%
O=C(CSc1nc2ccccc2c(=O)n1-c1ccc(F)cc1F)NC1CCS(=O)(=O)C1 (stereo not given)	x	-1%	x	-2%	-34	-9%
CCOC(=O)c1ccc(N2C(=O)c3n[nH]c(C)c3C2c2ccccc2OC)cc1 (stereo not given)	x	-6%	x	0%	2	-1%
O=C(OCC(=O)N1CCc2ccccc21)c1c2c(nc3ccccc13)CCCCC2	-2%	-4%	2.8µM*	3%	u	-7%
OC(c1ccccc1)c1nc(-c2cncnc2)cs1 (stereo not given)	x	6%	x	-3%	u	-7%
O=c1[nH]c(=S)[nH]c(O)c1N=Nc1ccc(SC(F)F)cc1	-2%	-17%	1%	-41%	-61*	-4%
CCOC(=O)Cn1c(=O)oc2cc(S(=O)(=O)NCc3ccc(F)cc3)ccc21	x	6%	x	25%	2	-7%
Cc1ccc(C(OC(=O)c2ccco2)C(=O)NC2CCCCC2)cc1 (stereo not given)	7%	x	1%	15%	-98*	x
O=C(COC(=O)c1ccc(S(=O)(=O)NCc2ccco2)cc1)Nc1ccccc1	x	-17%	11%	-11%	-2	-9%
O=C(CSc1nc2ccccc2s1)N/N=C/c1cc([N+](=O)[O-])ccc1O	15%	u	3%	0%	-6	0%
COc1cc(OC)cc(C(=O)Nc2ccc3nc4c(c(Nc5ccc(OC)c(OC)c5)c3c2)CCCC4)c1	x	u	x	u	-105*	u
CC1(C)Cc2c(C#N)c(N3CCN(C(=O)c4ccccc4)CC3)nc(Cc3ccccc3)c2CO1	2%	x	10%	-29%	-21	u
Cc1ccc(S(=O)(=O)N2CCOCC2)cc1NC(=O)CSc1nnc2cc(C)c3ccccc3n12	1%	-15%	u	u	-63*	-29%
C[C@@H](CCCCC(=O)Nc1ccc(C(F)(F)F)cc1)NCCc1cnc[nH]1	5%	x	x	-7%	x	x
COc1ccc(-n2c(=S)[nH]c3cc(C(=O)Nc4ccc(F)cc4)ccc3c2=O)c(OC)c1	9%	-19%	u	u	-70*	-25%
COc1ccc(CCC(=O)Nc2c(C)n(C)n(-c3ccccc3)c2=O)cc1	4%	i	-1%	-12%	-16	-12%
COc1ccc(-c2nn(C)c3sc(C(=O)Nc4cccc(F)c4)cc23)cc1OC	x	-17%	x	u	-85*	-9%
CC(=O)Nc1ccc(NC(=O)CSc2nc3ccccc3c(=O)n2CCCN2CCOCC2)cc1	x	-19%	26%	7%	-8	-21%
Cc1cccc(Cn2ccn(Cc3ccc(Cl)cc3)c(=O)c2=O)c1	x	-2%	x	-2%	-62*	-5%
Cc1ccc(NC(=O)COc2cccnc2[N+](=O)[O-])cc1S(=O)(=O)N1CCCCC1	-7%	i	u	40µM*	-35	-30%
Nn1cnnc1N/N=C\c1ccc(-c2ccccc2[N+](=O)[O-])o1	1.8µM*	u	-22%	1%	105	-26%
CCOc1nc(-c2ccc(C)cc2)ccc1-c1noc(COC)n1	-6%	-16%	10µM*	-4%	30	-5%
O=C(c1ccc2ccccc2c1)N1CCN(c2ccc(O)cc2)CC1	0%	x	3%	33%	-34	x
